# Where “and” joins values, the source holds several entries; their conditions need not be identical. Equal entries are not always repeated. Hit rate of the full screen: of about 5,500 compounds, about 2,000 (36%) were called active. Not shown: some 18% with an inconclusive outcome. Rule as the data show it: active = normalized growth mostly below about 0.91 (no sharp cut-off); inconclusive = no clear call, values can overlap the other calls; inactive = mostly above about 0.92. This is one part of the list.
# Assay: chemical genetic growth profiling, strain panel (AID 1159580);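 also: tested at 20 µM; growth read once vehicle control cultures reached saturation at 30 °C; 1 = growth at the plate median or of vehicle wells; lower values mean less growth of the strain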
# Details: S. cerevisiae deletion strains, growth OD
smiles,measurement,setting,value
COc1ccc2c(c1)CCC1C2CC[C@@]2(C)C1CC[C@@H]2O (some centres not stated),normalized growth,"locus YAL013W, strain DEP1, stronger effect = lower value",0.82 (active)
same,normalized growth,"locus YAL021C, strain ccr4, stronger effect = lower value",0.959 (inactive)
same,normalized growth,"locus YAL026C, strain drs2, stronger effect = lower value",0.682 (active)
same,normalized growth,"locus YAL030W, strain snc1, stronger effect = lower value",0.959 (inactive)
same,normalized growth,"locus YBL061C, strain skt5, stronger effect = lower value",0.889 (active)
same,normalized growth,"locus YBR009C, strain hhf1, stronger effect = lower value",0.76 (active)
same,normalized growth,"locus YBR021W, strain FUR4, stronger effect = lower value",1.04 (inactive)
same,normalized growth,"locus YBR023C, strain chs3, stronger effect = lower value",0.852 (active)
same,normalized growth,"locus YBR171W, strain sec66, stronger effect = lower value",0.94 (inactive)
same,normalized growth,"locus YBR229C, strain ROT2, stronger effect = lower value",0.982 (inactive)
same,normalized growth,"locus YBR231C, strain swc5, stronger effect = lower value",0.978 (inactive)
same,normalized growth,"locus YBR279W, strain paf1, stronger effect = lower value",0.884 (active)
same,normalized growth,"locus YCL011C, strain gbp2, stronger effect = lower value",0.813 (active)
same,normalized growth,"locus YCL016C, strain dcc1, stronger effect = lower value",0.862 (active)
same,normalized growth,"locus YCL029C, strain bik1, stronger effect = lower value",0.884 (active)
same,normalized growth,"locus YCL061C, strain MRC1, stronger effect = lower value",0.854 (active)
same,normalized growth,"locus YCL069W, strain vba3, stronger effect = lower value",0.898 (active)
same,normalized growth,"locus YCR088W, strain abp1, stronger effect = lower value",0.937 (inactive)
same,normalized growth,"locus YDL005C, strain med2, stronger effect = lower value",0.983 (inactive)
same,normalized growth,"locus YDL035C, strain GPR1, stronger effect = lower value",0.728 (active)
same,normalized growth,"locus YDL040C, strain nat1, stronger effect = lower value",0.96 (inactive)
same,normalized growth,"locus YDL074C, strain BRE1, stronger effect = lower value",0.514 (active)
same,normalized growth,"locus YDL101C, strain DUN1, stronger effect = lower value",0.899 (inactive)
same,normalized growth,"locus YDL134C, strain PPH21, stronger effect = lower value",0.799 (active)
same,normalized growth,"locus YDL185W, strain tfp1, stronger effect = lower value",0.961 (inactive)
same,normalized growth,"locus YDL192W, strain arf1, stronger effect = lower value",0.502 (active)
same,normalized growth,"locus YDR001C, strain nth1, stronger effect = lower value",0.965 (inactive)
same,normalized growth,"locus YDR069C, strain doa4, stronger effect = lower value",1.01 (inactive)
same,normalized growth,"locus YDR101C, strain arx1, stronger effect = lower value",0.811 (active)
same,normalized growth,"locus YDR137W, strain rgp1, stronger effect = lower value",0.578 (active)
same,normalized growth,"locus YDR150W, strain NUM1, stronger effect = lower value",0.944 (inactive)
same,normalized growth,"locus YDR159W, strain sac3, stronger effect = lower value",0.746 (active)
same,normalized growth,"locus YDR162C, strain NBP2, stronger effect = lower value",0.405 (active)
same,normalized growth,"locus YDR195W, strain ref2",0.953 (inactive)
same,normalized growth,"locus YDR297W, strain sur2, stronger effect = lower value",0.915 (active)
same,normalized growth,"locus YDR318W, strain mcm21, stronger effect = lower value",0.7 (active)
same,normalized growth,"locus YDR334W, strain swr1, stronger effect = lower value",1 (inactive)
same,normalized growth,"locus YDR335W, strain msn5, stronger effect = lower value",0.872 (active)
same,normalized growth,"locus YDR388W, stronger effect = lower value",0.936 (inactive)
same,normalized growth,"locus YDR392W, strain spt3, stronger effect = lower value",0.239 (active)
same,normalized growth,"locus YDR502C, strain sam2, stronger effect = lower value",0.757 (active)
same,normalized growth,"locus YEL003W, strain gim4, stronger effect = lower value",0.842 (active)
same,normalized growth,"locus YEL037C, strain rad23, stronger effect = lower value",0.966 (inactive)
same,normalized growth,"locus YEL061C, strain CIN8 (second series), stronger effect = lower value",0.893 (active)
same,normalized growth,"locus YEL061C, strain CIN8, stronger effect = lower value",0.825 (active)
same,normalized growth,"locus YER015W, strain faa2, stronger effect = lower value",0.86 (active)
same,normalized growth,"locus YER016W, strain bim1, stronger effect = lower value",0.957 (inactive)
same,normalized growth,"locus YER110C, stronger effect = lower value",0.875 (active)
same,normalized growth,"locus YER111C, strain swi4, stronger effect = lower value",0.939 (inactive)
same,normalized growth,"locus YER155C, strain BEM2 (second series), stronger effect = lower value",0.686 (active)
same,normalized growth,"locus YER155C, strain BEM2, stronger effect = lower value",0.676 (active)
same,normalized growth,"locus YER167W, strain BCK2, stronger effect = lower value",0.653 (active)
same,normalized growth,"locus YFR010W, strain ubp6, stronger effect = lower value",0.974 (inactive)
same,normalized growth,"locus YGL078C, strain dbp3, stronger effect = lower value",0.783 (active)
same,normalized growth,"locus YGL086W, strain mad1, stronger effect = lower value",0.75 (active)
same,normalized growth,"locus YGL167C, strain pmr1, stronger effect = lower value",0.965 (inactive)
same,normalized growth,"locus YGL173C, strain kem1, stronger effect = lower value",0.885 (active)
same,normalized growth,"locus YGL227W, strain vid30, stronger effect = lower value",0.903 (active)
same,normalized growth,"locus YGL240W, strain doc1, stronger effect = lower value",0.855 (active)
same,normalized growth,"locus YGL248W, strain PDE1, stronger effect = lower value",0.844 (active)
same,normalized growth,"locus YGL253W, strain hxk2, stronger effect = lower value",0.786 (active)
same,normalized growth,"locus YGR078C, strain PAC10, stronger effect = lower value",0.659 (active)
same,normalized growth,"locus YGR135W, strain pre9, stronger effect = lower value",0.731 (active)
same,normalized growth,"locus YGR229C, strain SMI1, stronger effect = lower value",0.407 (active)
same,normalized growth,"locus YGR252W, strain gcn5, stronger effect = lower value",0.47 (active)
same,normalized growth,"locus YHR013C, strain ard1, stronger effect = lower value",1.04 (inactive)
same,normalized growth,"locus YHR027C, strain rpn1, stronger effect = lower value",0.977 (inactive)
same,normalized growth,"locus YHR030C, strain SLT2, stronger effect = lower value",0.36 (active) and 0.884 (inactive)
same,normalized growth,"locus YHR079C, strain IRE1 (second series), stronger effect = lower value",0.787 (active)
same,normalized growth,"locus YHR079C, strain IRE1, stronger effect = lower value",0.872 (inactive)
same,normalized growth,"locus YHR094C, strain hxt1, stronger effect = lower value",0.951 (inactive)
same,normalized growth,"locus YHR129C, strain ARP1, stronger effect = lower value",0.753 (active)
same,normalized growth,"locus YHR142W, strain chs7, stronger effect = lower value",0.628 (active)
same,normalized growth,"locus YHR200W, strain rpn10, stronger effect = lower value",0.817 (active)
same,normalized growth,"locus YIL066C, strain RNR3, stronger effect = lower value",0.625 (active)
same,normalized growth,"locus YIL073C, strain SPO22, stronger effect = lower value",0.727 (inactive)
same,normalized growth,"locus YIL125W, strain kgd1, stronger effect = lower value",0.822 (active)
same,normalized growth,"locus YIR030C, strain dcg1, stronger effect = lower value",0.902 (active)
same,normalized growth,"locus YJL092W, strain hpr5, stronger effect = lower value",0.934 (inactive)
same,normalized growth,"locus YJL095W, strain BCK1 (second series), stronger effect = lower value",0.833 (active)
same,normalized growth,"locus YJL095W, strain BCK1, stronger effect = lower value",0.363 (active) and 0.882 (active)
same,normalized growth,"locus YJL115W, strain asf1, stronger effect = lower value",0.987 (inactive)
same,normalized growth,"locus YJL129C, strain trk1, stronger effect = lower value",0.804 (active)
same,normalized growth,"locus YJL134W, strain LCB3, stronger effect = lower value",0.989 (inactive)
same,normalized growth,"locus YJL154C, strain vps35, stronger effect = lower value",0.986 (inactive)
same,normalized growth,"locus YJL164C, strain tpk1, stronger effect = lower value",0.812 (active)
same,normalized growth,"locus YJL166W, strain qcr8, stronger effect = lower value",0.775 (active)
same,normalized growth,"locus YJL168C, strain set2, stronger effect = lower value",0.943 (inactive)
same,normalized growth,"locus YJL187C, strain SWE1 (second series), stronger effect = lower value",0.818 (active)
same,normalized growth,"locus YJL187C, strain SWE1, stronger effect = lower value",0.898 (active)
same,normalized growth,"locus YJR043C, strain POL32, stronger effect = lower value",0.698 (active)
same,normalized growth,"locus YJR066W, strain TOR1, stronger effect = lower value",0.907 (inactive)

# Source: PubChem BioAssay AID1159580 (chemical genetic matrix, 2015)
